KCNQ2 enhance: potentiators of rat KCNQ2 potassium channel. O88943. CHO-K1 KCNQ2, FluxOR thallium flux fluorescence; active compounds read high. B-score at 10 µM. actives 0.54% (n = 310,000). AID 2239;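 active means fluorescence ratio B-score at least 3 SD of library B-scores, with initial fluorescence B-score within 3 of them, cut at about 5.3 in these data; same plate scores as AID 2156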;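 further: B-score of peak minus minimum over baseline fluorescence ratio after K+ and Tl+ stimulus; positive B-score means potentiation of KCNQ2 with more thallium influx and brighter signal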
KCNQ2 inh: blocks the rat KCNQ2 potassium channel | actives 1.1% (n = 310,000) | CHO-K1 KCNQ2, FluxOR thallium flux, 20 min; active compounds read low | B-score at 10 µM | O88943;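 active means fluorescence ratio B-score at most minus 3 library SDs, with starting brightness B-score within 2 library SDs, cut at about -5.5 in these data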
* marks the source's active call; other numbers are inactive results; i = inactive; · = no result shown. Sampled rows, rich in hits. Any-hit rate of the full collection: about 1.6%.

SMILES	KCNQ2 enhance	KCNQ2 inh
O=C(Nc1cccc(F)c1)c1ccc(Cn2cc([N+](=O)[O-])cn2)o1	5.5*	i
CC(=O)Oc1ccc(C(=O)Nc2cc(C)on2)cc1	·	i
Cc1c(NC(=O)C(=O)/C=C(\O)c2ccc(Br)cc2)c(=O)n(-c2ccccc2)n1C	0.33	i
Clc1ccc(CSc2nncn2-c2ccccn2)cc1	0.68	i
N#Cc1c(/N=C/c2cccs2)sc2c1CCCCC2	-6.1	-6.1*
N#Cc1ccc(-c2nc3ccc(Br)cc3c(=O)n2O)cc1	4.2	i
CC(OC(=O)Cn1cnc2c1c(=O)n(C)c(=O)n2C)C(=O)NC(C)c1ccc(Cl)cc1Cl (centres undefined)	2.1	i
COc1cc(/C=C2\C(=O)ON=C2c2ccccc2)cc(Cl)c1O	2.9	i
COc1ccc(C(C(=O)NC2CCCC2)N(C(=O)c2snc(-c3ccc(F)cc3)c2N)c2ccc(OC)cc2)cc1 (centres undefined)	-5.7	-5.7*
CCc1ccc(NC(=O)c2ccc(F)c(S(=O)(=O)N(CC)c3ccccc3)c2)cc1	·	i
CCn1c(=O)n(CC)c2cc(N3CCCC3)c(NC(=O)c3c(F)cccc3F)cc21	·	i
CCOCC(=O)Nc1cc(Cl)ccc1C	·	i
CC(=O)Cn1nnc2sc3c(c2c1=O)CCC(C(C)(C)C)C3 (centres undefined)	·	i
COc1ccccc1OCC(=O)Nc1ccccc1C(=O)N1CCCC1	0.04	i
CCc1nc(SCC(=O)Nc2ccccc2OC)c2c(C)c(C)sc2n1	-5.8	-5.8*
Oc1ccccc1-c1nc(NCCN2CCOCC2)c2ccccc2n1	-8.2	-8.2*
C[C@H]1COC2=C1C(=O)C(=O)c1c2ccc2c1CCCC2(C)C	-6.2	-6.2*
CS(=O)(=O)N(CC(=O)Nc1cccc([N+](=O)[O-])c1)c1ccccc1	1.1	i
Cc1oc(-c2nc3ccccc3n2C)cc1C(=O)c1ccccc1	-6.6	-6.6*
O=C(Nc1cccc(C(F)(F)F)c1)Oc1ccc(Cl)c2cccnc12	5.7*	i
O=C(O)CC1(CC(=O)Nc2ccccc2N2CCOCC2)CCCC1	·	i
CCn1c(=O)c(C(=O)Nc2ccccc2C)c(O)c2ccccc21	·	i
CCOc1ccc(S(=O)(=O)N(CC)CC(=O)N2CCOCC2)cc1C	1.2	i
Cc1cc(Oc2ccc(C(C)(C)C)cc2)nc(N2CCOCC2)n1	-6.2	-6.2*
Cc1ccc(-n2c(=S)[nH]c3sc4c(c3c2=O)CCc2ccccc2-4)cc1	·	i
SMILES	KCNQ2 enhance	KCNQ2 inh
CCN(CC)CCOC(=O)CCc1cccc2ccccc12	2.1	i
N#Cc1cccc(Nc2c3c(nc4ccccc24)CCC3)c1	·	i
CC(=N\NC(=O)c1ccccc1)/C(=N/O)C(=O)Nc1ccccc1	·	i
O=C(CSc1nc2ccccc2nc1N1CCCCC1)N1CCN(c2ccccc2)CC1	-7.7	-7.7*
COc1ccc(C(=O)OCCc2sc[n+](CC(=O)c3ccccc3)c2C)cc1	1.5	i
O=c1ccc(N=Nc2ccccc2)ccc1O	19*	i
Nc1nc(Cl)cc(Nc2ccccc2Cl)n1	3.4	i
CC(C)Cn1cc(C(=O)N2CCOCC2)c2c3ccccc3n(C)c2c1=O	·	i
COc1cc2ccc(=O)oc2c(CC=C(C)C)c1OC	0.11	i
Cc1nn(-c2ccccc2)c(Cl)c1/C=C1\SC(=S)N(CCCCCC(=O)O)C1=O	1.5	i
COc1ccc(C(C)C)cc1S(=O)(=O)NC1CCCC1	1.5	i
CC(NC(=O)C1CCC(CNS(=O)(=O)c2ccc3c(c2)C(C)(C)C(=O)N3C)CC1)c1ccccc1 (centres undefined)	0.35	i
CCO/C(C)=N/n1c2nc3ccccc3nc2c2c(=O)n(CC(C)C)c(C)nc21	-5.6	-5.6*
Cn1c(=O)c2c(nc(NCC3CCCC(CN)C3)n2Cc2ccc(Cl)cc2Cl)n(C)c1=O (centres undefined)	·	i
CNS(=O)(=O)c1cccc(C(=O)NCC(c2cccs2)N2CCOCC2)c1 (centres undefined)	1.8	i
CCc1ccc(OCC(=O)NNC(=S)NC(=O)C2CCCCC2)c(Br)c1	·	i
COc1cc(NC(=O)c2cccs2)cc(OC)c1	6.6*	i
O=C(NCC(c1cccs1)N1CCOCC1)c1cc([N+](=O)[O-])ccc1Cl (centres undefined)	·	i

From PubChem
